High-throughput results from PubChem.
Compounds with a hit are over-represented: about 3.6% of the library has one in this group of screens.
Autofluor counter: counter-screen for toxin protease inhibitors: compound fluorescence; AID 624483; actives 3.1% (n = 360,000); compound autofluorescence counterscreen, microsphere flow cytometry; hits give high values; fluorescence intensity (concentration not given with the values); in the data active = fluorescence intensity above about 16000; inconclusive = no clear call, values can overlap the other calls
Anthrax LF prot: anthrax lethal factor protease inhibition; AID 588501; inhibition, % at 10 µM; actives 0.12% (n = 360,000); multiplex microsphere protease cleavage assay, LF; P15917
Target sequence (P15917 whole entry, looked up): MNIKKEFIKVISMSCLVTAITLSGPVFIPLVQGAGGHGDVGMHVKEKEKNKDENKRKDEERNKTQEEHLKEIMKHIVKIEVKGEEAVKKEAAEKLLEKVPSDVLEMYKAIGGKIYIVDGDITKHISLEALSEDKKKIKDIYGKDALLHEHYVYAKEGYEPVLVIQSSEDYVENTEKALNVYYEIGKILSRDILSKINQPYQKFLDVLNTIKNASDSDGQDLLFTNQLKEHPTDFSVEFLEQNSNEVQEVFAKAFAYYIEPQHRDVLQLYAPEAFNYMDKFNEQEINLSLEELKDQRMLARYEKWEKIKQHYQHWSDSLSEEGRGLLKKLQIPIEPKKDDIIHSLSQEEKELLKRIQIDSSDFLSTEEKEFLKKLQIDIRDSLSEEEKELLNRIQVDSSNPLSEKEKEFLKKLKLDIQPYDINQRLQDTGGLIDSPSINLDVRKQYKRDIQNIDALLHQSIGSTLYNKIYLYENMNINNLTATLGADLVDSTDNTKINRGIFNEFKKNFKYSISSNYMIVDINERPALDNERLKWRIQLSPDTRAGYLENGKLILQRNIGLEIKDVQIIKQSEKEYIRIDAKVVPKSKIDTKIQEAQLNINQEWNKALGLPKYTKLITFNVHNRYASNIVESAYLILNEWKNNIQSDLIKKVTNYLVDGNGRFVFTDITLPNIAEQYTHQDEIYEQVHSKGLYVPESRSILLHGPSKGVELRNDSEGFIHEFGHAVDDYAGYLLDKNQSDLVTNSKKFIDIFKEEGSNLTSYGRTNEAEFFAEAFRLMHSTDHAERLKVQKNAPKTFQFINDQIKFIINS
BoNT-F LC inh: inhibitors of Botulinum neurotoxin F light chain protease; Multiplex microsphere protease cleavage assay, flow cytometry; actives 0.22% (n = 360,000); inhibition, % at 10 µM; AID 588497; in the data active = inhibition above about 35%, passing the limit was not always enough; inconclusive = no clear call, values can overlap the other calls
BoNT A protease: blocks Botulinum neurotoxin A light chain protease | multiplex microsphere protease substrate cleavage, flow cytometry | inhibition, % at 10 µM | actives 0.17% (n = 360,000) | AID 588499
MazEF act: MazEF (E. coli) toxin RNase activation | P0AE70 | FAM/BHQ RNA-DNA oligo cleavage fluorescence, 5 h | activation, % at 20 µM | actives 0.32% (n = 350,000) | AID 504720; in the data active = activation above about 50%
Of the large screens only hits and unclear results are named; the others gave an inactive call. Rule as the data show it, unless noted: active = inhibition above about 30%; inconclusive = no clear call, values can overlap the other calls; inactive = below that.

CCOC(=O)/C(=N\Nc1ccccc1)S(=O)(=O)c1ccccc1	Autofluor counter 23295
COc1ccc(-c2cn(CCO)c(-c3ccc(Cl)nc3)n2)cc1	none
COc1ccc(/C=C/C(=O)NC(C)C)cc1Br	Autofluor counter 22011
CCN(C(=O)c1cc2ccccc2oc1=O)c1cccc(C)c1	Autofluor counter 20635
COc1ccc(CC(=O)NCc2ccccc2)cc1OC	BoNT-F LC inh inconclusive
O=C(Nc1nnc([C@@H]2C[C@H](O)[C@@H](CO)O2)s1)NC1CCCCC1	none (no result: MazEF act)
Cc1ccc(C(=O)Nc2ccc3c(c2)OCO3)o1	none
Cc1[nH]n(-c2ccc([N+](=O)[O-])cc2)c(=O)c1C=NCCN1CCN(C(=O)c2ccc(F)cc2)CC1	Autofluor counter 20052, BoNT A protease inconclusive
Cc1cc([N+](=O)[O-])ccc1NC(=O)CN1C2CCC1CC(NC(=O)NC13CC4CC(CC(C4)C1)C3)C2 (stereo not given)	none
COc1cc2c3nnc(-c4ccccc4)c-3cn(Cc3ccccc3F)c2cc1OC	MazEF act 734 (no result: Autofluor counter, Anthrax LF prot, BoNT-F LC inh, BoNT A protease)
Cc1cc(C)nc(N2CCC(C(=O)Nc3cccc(C(F)(F)F)c3)CC2)n1	Autofluor counter 17064
CCOC(=O)C1=C(N)Oc2cc(C)oc(=O)c2C12C(=O)N1c3c(cccc32)C(C)CC1(C)C (stereo not given)	none
Cc1ccc(S(=O)(=O)NCC(=O)N(CC(=O)NCc2ccco2)Cc2cccs2)cc1	Autofluor counter 20378
O=C(O)C1C(c2ccccc2)C(C(=O)OCCCO)C1c1ccccc1 (stereo not given)	Autofluor counter 22890
O=C(CSc1nc(=O)n2ccccc2n1)NC1CCCCC1	none
COc1ccccc1OCC(=O)Nc1ccc(C(N)=O)cc1	Autofluor counter 21458
Cc1cc(C)nc(N2CCC(C(=O)NCc3cccs3)CC2)n1	Autofluor counter 23240, BoNT A protease inconclusive
COc1ccc(C2C(C(=O)c3cccs3)=C(O)C(=O)N2c2nncs2)cc1 (stereo not given)	Autofluor counter 22479, BoNT A protease inconclusive
COc1ccccc1N1CCN(C(=O)CCC(=O)O)CC1	none
OC(c1ccccc1)c1nc(-c2ccc3c(c2)OCO3)cs1 (stereo not given)	none (no result: MazEF act)
COc1ccccc1OCc1nnc(SCC(=O)N2CCCC2)o1	none
Cc1cccc(N(CC(=O)Nc2ccc(CC#N)cc2)S(C)(=O)=O)c1	none
COCCN(C(=O)COC(=O)c1cc(C)n(-c2ccccc2)c1C)c1c(N)n(Cc2ccccc2)c(=O)[nH]c1=O	Anthrax LF prot inconclusive, BoNT A protease 60
Cc1ccc2c(c1)c1nc3ccccc3nc1n2C	MazEF act 222
COc1cc2c(cc1OC)C(=O)CCC2	none
Cc1cc(C(=O)N2CCN(c3ccccc3)CC2)c(C)o1	Autofluor counter 17012
Cc1ccc(S(=O)(=O)N2CC(C)N(C(=O)N3CCOCC3)C2)cc1 (stereo not given)	none
CCCn1c(=S)[nH]c2cc(C(=O)NCC3CCCO3)ccc2c1=O (stereo not given)	none
CC(=O)c1ccc(OCCCC(=O)NC2=NCCS2)cc1	Autofluor counter 23568, BoNT A protease inconclusive
CCOc1ccccc1C1C(C#N)=C(N)Oc2cc(N)ccc21 (stereo not given)	Autofluor counter 21823
CCCCCCNC(=O)Cc1nc2nc(C)cc(C)n2n1	Autofluor counter 20841
CSc1ccccc1NC(=O)c1cnccn1	Autofluor counter 16758, BoNT A protease inconclusive
CSc1nc2nccc(-c3ccc(Cl)cc3)n2n1	none
O=C(Nc1ccc(Cl)cc1)C(c1ccccc1)N(CCO)CCO (stereo not given)	Autofluor counter 20747
CCc1ccc(C2=NN(S(C)(=O)=O)C(c3cccs3)C2)cc1 (stereo not given)	Autofluor counter 19673, MazEF act 283
C#CCN(C#N)c1nc(NCC)nc(NC(C)C)n1	Autofluor counter 23207
CC(C)CCn1c(=O)c(C(=O)Nc2ccccc2S(N)(=O)=O)c(O)c2ccccc21	Autofluor counter 22781
CCOC(=O)c1c(C)n(Cc2ccco2)c2ccc(OC)cc12	none
O=C(Nc1cccc(C(F)(F)F)c1)C1CCCN1S(=O)(=O)c1cccc2cccnc12 (stereo not given)	Autofluor counter 20787, BoNT A protease inconclusive
O=C(O)c1cc(C(=O)O)cc(-c2ccc(/C=c3/sc4nc5ccccc5n4c3=O)o2)c1	none (no result: Autofluor counter, Anthrax LF prot, BoNT-F LC inh, BoNT A protease)
O=C(COC(=O)c1ccc(O)cc1)NCC1COc2ccccc2O1 (stereo not given)	none
CSc1ncccc1C(=O)Nc1cc(Cl)ccc1N1CCOCC1	none (no result: Autofluor counter, Anthrax LF prot, BoNT-F LC inh, BoNT A protease)
CCOc1ccc(-c2nnn(CCC(=O)O)n2)cc1OC	Autofluor counter 21762
CN(C)/C=C/C(=O)c1cnc(-c2cccc(Cl)c2)s1	BoNT-F LC inh 42.3
COc1ccc(C2=NS(=O)(=O)N(C)C(C(=O)Nc3ccc(C(C)=O)cc3)=C2)cc1OC	none
COc1ccccc1CCNC(=O)c1ccc(C)o1	Autofluor counter 21801, BoNT A protease inconclusive
Cc1cc(N2CCCC2)ccc1NC(=O)COc1ccccc1	none
CCOC(=O)[C@]12CCC=C1N(Cc1ccc3c(c1)OCO3)C(=O)[C@H](CC(=O)NCc1cccc3ccccc13)C2	none (no result: MazEF act)
COC(=O)CC1SCCNC1=O (stereo not given)	Autofluor counter 20974
Cc1ccc(CNC(=O)C2CCCN(Cc3cnn(-c4ccccc4)c3-n3cccc3)C2)cc1 (stereo not given)	Autofluor counter 21776, BoNT A protease inconclusive
Cc1ccc(NC2CC(=O)N(c3ccc(N4CCCCC4)cc3)C2=O)cc1 (stereo not given)	none
CCC(C)n1c(SCC(=O)Nc2ccccc2C(F)(F)F)nc2ccsc2c1=O (stereo not given)	Autofluor counter 21867
COc1ccc(OC)c(S(=O)(=O)Nc2cccc(F)c2)c1	Autofluor counter 16709
Cc1ccc(C)c(-c2cc(C(=O)Nc3sc(C)c(C)c3C(N)=O)c3ccccc3n2)c1	Autofluor counter 23000, BoNT A protease inconclusive
CN(Cc1ccccc1)Cc1nc2c(c(=O)n(C)c(=O)n2C)n1Cc1ccc(F)cc1	Autofluor counter 23112
CCc1nc(NCc2ccc3c(c2)OCO3)c2oc3ccccc3c2n1	Autofluor counter 23489, BoNT A protease inconclusive
CCn1c(SCC(N)=O)nc2cc(S(=O)(=O)N3CCOCC3)ccc21	none
CSc1ncccc1C(=O)OCC(=O)NC12CC3CC(CC(C3)C1)C2	none
CCCOc1ccc(/C=c2\sc3ncnn3c2=O)cc1	none
Cc1ccc(NC(=O)Nc2ccc(C(=O)N3CCOCC3)cc2)cc1	none
CCOc1cc(C(c2c(C)[nH][nH]c2=O)c2c(C)[nH][nH]c2=O)ccc1OC(=O)c1cccc([N+](=O)[O-])c1	Autofluor counter 19908
O=C(NCCC1=CCCCC1)C1CCN(S(=O)(=O)N2CCCC2)CC1	none
OC[C@@H]1CN(Cc2cccs2)C[C@H](n2cnc3c(NC4CCC4)ncnc32)O1	none (no result: MazEF act)
CCN1/C(=C\C=C2\C(=O)N(C)C(=S)N2C)Sc2ccccc21	none
O=C(O)c1cccc(N2C(=O)c3cccnc3C2=O)c1	Autofluor counter 23303, BoNT A protease inconclusive
Clc1ccc(-c2cnnc(-c3ccccn3)n2)cc1	none
Cc1ccc(C(=O)NNC2=Nc3cccc4cccc2c34)cc1	MazEF act 85.8
O=C(O)C1CCCCC1C(=O)Nc1ccc(F)cc1F (stereo not given)	Autofluor counter 20999
